HSF-1 act: increases HSF-1 driven luciferase reporter signal | NIH3T3-HGL HSF-1 luciferase reporter, MG132, 8 h; 100% = twice DMSO control signal | activation, % at 9 µM | 300,000 compounds, 1.7% hits;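 active = mean replicate activation of at least 50% with a set share of replicates each reaching 50%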
TLR4 MyD88 comp: blocks binding of human TLR4 to MyD88 | O00206+Q99836 | HeLa CL3-4 TLR4/MyD88 BLA complementation, FRET ratio | AID 861 | 200,000 compounds, 0.18% hits | inhibition, % at 8.4 µM; in the data active = inhibition above about 25%
Target sequence (O00206 whole entry, looked up): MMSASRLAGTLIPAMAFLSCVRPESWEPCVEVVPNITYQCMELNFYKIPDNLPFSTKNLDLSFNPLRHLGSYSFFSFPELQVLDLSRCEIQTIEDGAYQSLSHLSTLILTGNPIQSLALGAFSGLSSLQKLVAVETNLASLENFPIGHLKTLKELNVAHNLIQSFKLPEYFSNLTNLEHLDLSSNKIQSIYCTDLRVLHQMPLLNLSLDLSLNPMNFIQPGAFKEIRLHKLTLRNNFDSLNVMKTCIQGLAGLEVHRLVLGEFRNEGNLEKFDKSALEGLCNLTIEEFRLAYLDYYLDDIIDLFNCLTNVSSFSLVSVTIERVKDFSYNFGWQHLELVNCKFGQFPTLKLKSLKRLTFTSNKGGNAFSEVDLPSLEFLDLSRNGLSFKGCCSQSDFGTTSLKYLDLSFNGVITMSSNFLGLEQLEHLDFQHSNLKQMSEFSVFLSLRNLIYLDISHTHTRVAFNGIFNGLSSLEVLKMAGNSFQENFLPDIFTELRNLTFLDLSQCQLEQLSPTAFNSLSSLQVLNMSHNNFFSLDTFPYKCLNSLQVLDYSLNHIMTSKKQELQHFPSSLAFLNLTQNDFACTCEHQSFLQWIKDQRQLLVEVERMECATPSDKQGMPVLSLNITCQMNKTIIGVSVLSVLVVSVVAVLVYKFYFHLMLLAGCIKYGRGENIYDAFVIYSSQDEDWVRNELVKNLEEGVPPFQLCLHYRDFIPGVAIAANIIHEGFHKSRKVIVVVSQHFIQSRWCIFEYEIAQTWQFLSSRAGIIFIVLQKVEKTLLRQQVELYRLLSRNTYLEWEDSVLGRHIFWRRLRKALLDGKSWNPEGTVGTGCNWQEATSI
Target sequence (Q99836 whole entry, looked up): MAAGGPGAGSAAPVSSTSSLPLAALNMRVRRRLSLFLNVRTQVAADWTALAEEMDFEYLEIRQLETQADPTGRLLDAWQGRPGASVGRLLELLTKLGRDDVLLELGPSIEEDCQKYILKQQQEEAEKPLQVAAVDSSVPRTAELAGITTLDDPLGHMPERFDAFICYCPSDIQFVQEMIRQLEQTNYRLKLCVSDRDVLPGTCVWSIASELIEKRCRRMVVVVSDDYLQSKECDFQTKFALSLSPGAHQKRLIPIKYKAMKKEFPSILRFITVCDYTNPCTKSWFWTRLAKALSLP
HSF1 inh: HSF1 inhibition; NIH3T3-HGL HSE-luciferase, MG132-induced, luminescence 8 h; hits give low values; activity change, negative = inhibition, % at 7.5 µM (by protocol); 300,000 compounds, 0.77% hits; AID 2098;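 active = more than half of replicate wells show activity change below -50%, luminescence cut by over half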;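 note: luciferase reports HSF-1 transcriptional activity via heat shock element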
TLR9-MyD88 inh: blocks human TLR9 binding to MyD88; Q9NR96+Q99836; 340,000 compounds, 0.21% hits; inhibition, % at 4.98 µM; AID 504734; CHO BLA complementation TLR9-MyD88, CCF4 FRET ratio;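 active = inhibition above the mean over all tested compounds plus 3 SD, cut at about 21% in these data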
NOD2 RIPK2 PPI: blocks binding of human NOD2 to RIPK2; O43353; CHO BLA complementation NOD2-RIPK2, CCF4 ratio; inhibition, % at 4.98 µM; 360,000 compounds, 0.38% hits; AID 624267; in the data active = inhibition above about 21%
Of the large screens only hits and unclear results are named; the others gave an inactive call. The list is not random: actives were taken first. Their share in the collection is about 2.4%.

Cc1ccc(NC(=O)c2cc3ccccc3o2)cc1S(=O)(=O)N(C)C	none (no result: HSF-1 act, HSF1 inh)
c1ccc(CSc2nnc(-c3ccco3)n2Cc2ccco2)cc1	HSF-1 act 79.9
O=C(N/N=C/C(Br)=C/c1ccccc1)c1ccc([N+](=O)[O-])cc1	HSF-1 act 58.9 (no result: TLR4 MyD88 comp)
Cc1ccc(-n2ncc3c(N4CCN(c5ccccc5)CC4)ncnc32)c(C)c1	none
O=C(c1ccc([N+](=O)[O-])cc1)N1CCN(c2ncc(Br)cn2)CC1	HSF1 inh -75.8 (no result: TLR4 MyD88 comp)
O=C(N1CCOCC1)C12CCC3CC(CC(C3)C1)C2	HSF1 inh -53.8
O=C(Cc1ccc(F)cc1)Nc1ccc(S(=O)(=O)N2CCCC2)cc1	none (no result: TLR4 MyD88 comp)
CCOc1ccc(/C=N/NC(=O)c2ccc(Cn3cc([N+](=O)[O-])cn3)o2)cc1	HSF1 inh -55
Cc1cc(=O)n2nc(N3CCCC(C(=O)NC4CCCCC4C)C3)sc2n1 (centres undefined)	none (no result: TLR4 MyD88 comp)
CCCS(=O)(=O)c1nc(S(=O)(=O)c2ccc(C)cc2)c(N2CCC(C)CC2)s1	none (no result: TLR4 MyD88 comp)
CN(C)S(=O)(=O)c1cccc(NC(=O)CN2C(=O)NC3(CCc4ccccc4C3)C2=O)c1 (centres undefined)	none (no result: TLR4 MyD88 comp)
Cc1ccc(-c2nc(-c3ccccc3)no2)c(Cl)c1	HSF1 inh -72
Cc1cccc(NC(=O)C(=O)NCCCN2CCOCC2)c1	none
O=C(O)c1ccc2nc(-c3ccccc3)sc2c1	HSF1 inh -57.9
CC1=NN(c2ccccc2)C(=O)C1N=Nc1ccc(S(N)(=O)=O)cc1 (centres undefined)	HSF1 inh -78 (no result: TLR4 MyD88 comp)
COc1ccc(C(=O)CSc2nc(C)cc(=O)[nH]2)cc1C	HSF1 inh -76 (no result: TLR4 MyD88 comp)
O=C1N/C(=C\c2ccc(O)cc2)C(O)=C1C=NCc1ccccc1	HSF-1 act 64
CCCS(=O)(=O)c1cnc(C2COc3ccccc3O2)nc1N (centres undefined)	HSF1 inh -80 (no result: TLR4 MyD88 comp)
CN(NC1OC(=O)c2ccccc21)c1ncc(Cl)cc1C(F)(F)F (centres undefined)	HSF-1 act 66.3 (no result: TLR4 MyD88 comp, TLR9-MyD88 inh)
COc1ccc(/C=C/C(=O)NC(=S)Nc2ccc(S(=O)(=O)Nc3cc(OC)ncn3)cc2)cc1	none (no result: HSF-1 act, HSF1 inh, TLR9-MyD88 inh)
COc1ccc2c(CC(=O)Nc3nccs3)coc2c1	HSF-1 act 72
COc1ccccc1CCC(=O)OCC(=O)Nc1cccc(S(=O)(=O)N2CCOCC2)c1	HSF1 inh -63.2 (no result: TLR4 MyD88 comp)
COc1ccc(NC(=O)n2ncc3c(C)cccc32)cc1OC	HSF-1 act 53 (no result: TLR4 MyD88 comp)
COc1ccc(C(=O)NCc2nnc(SCC(=O)N3CCC(C)CC3)o2)cc1OC	HSF1 inh -67
N#Cc1ccsc1NC(=O)CSc1nnc(-c2ccccc2)o1	HSF-1 act 55.8
Cc1ccccc1CN1C(=O)c2ccccc2Sc2ccc(C(=O)NCCN3CCOCC3)cc21	HSF-1 act 60 (no result: TLR4 MyD88 comp)
CNCc1c(OCc2ccccc2)ccc2ccccc12	none (no result: TLR4 MyD88 comp)
Cc1cc(C(=O)Nc2cnc3ccccc3c2)ccc1[N+](=O)[O-]	none
Cc1cccc(OCC(=O)Nc2cc(C)c(C)cc2O)c1	none
Cc1ccc(OCC(=O)NCCCNC(=O)c2ccccn2)cc1	none (no result: TLR4 MyD88 comp)
O=c1c(-c2ccccc2)nc2ccccc2n1C(CCc1ccccc1)c1nc2ccccc2[nH]1 (centres undefined)	none (no result: HSF-1 act, TLR4 MyD88 comp, HSF1 inh, TLR9-MyD88 inh)
Clc1ccc(-n2ncc3c(N4CCCCCC4)ncnc32)cc1	HSF1 inh -89.3
O=C(Nc1ccc2c(c1)OCO2)c1ccccn1	none (no result: HSF-1 act, TLR4 MyD88 comp, HSF1 inh)
CC(Cc1ccccc1)C(=O)Nc1ccc(Br)cc1 (centres undefined)	none (no result: TLR4 MyD88 comp)
O=C(OCc1csc(-c2ccccc2)n1)c1cccs1	HSF-1 act 91
CC(=O)NC(c1ccccc1)c1cc(Cl)c2cccnc2c1O (centres undefined)	HSF1 inh -83 (no result: TLR4 MyD88 comp)
O=C1c2ccccc2-c2onc3ccc(N4CCCC4)c1c23	HSF-1 act 93
CC(C)CCn1c(SCC(=O)NC2CCS(=O)(=O)C2)nc2cc(Cl)ccc2c1=O (centres undefined)	none (no result: TLR4 MyD88 comp)
Cc1occc1C(=O)Nc1cnn(CCCC(=O)O)c1	none (no result: TLR4 MyD88 comp)
Cc1c(Cc2ccccc2)c(=O)oc2cc(OC(=O)c3ccccc3)ccc12	none
CC(=O)Oc1ccc(C(=O)O)cc1OC(C)=O	none
c1ccc(-c2noc(-c3ccncc3)n2)nc1	none
Cc1ccc[n+](CC(=O)Nc2ccc([N+](=O)[O-])cc2Cl)c1	HSF-1 act 66.6
CCOC(=O)C1=C(C)NC(C)=C(C(=O)OCC)C1C(=O)OCC(=O)N(C)Cc1ccccc1	none (no result: HSF-1 act, TLR4 MyD88 comp, HSF1 inh)
C[C@@H]1C[C@H]2[C@@H]3C[C@H](F)C4=CC(=O)C=C[C@]4(C)[C@@]3(F)[C@@H](O)C[C@]2(C)[C@@]1(O)C(=O)COC(=O)C(C)(C)C	none
O=C(O)c1ccc(N/N=C/c2ccc3nccnc3c2)cc1	HSF1 inh -81 (no result: TLR4 MyD88 comp)
O=C(CNC(=O)c1ccco1)Nc1ccc2c(c1)OCCO2	HSF1 inh -67 (no result: TLR4 MyD88 comp)
CC(=O)N1CCC(O)(c2cccc(C(F)(F)F)c2)CC1	none
CNC(=S)N(CCc1c(C)[nH]c2ccc(F)cc12)Cc1ccco1	none (no result: TLR4 MyD88 comp)
CCOC(=O)c1c(NC(C)=O)sc2c(O)c(CN3CCN(CC)CC3)ccc12	HSF-1 act 112
c1csc(-c2ccc3ccccc3n2)c1	none
O=C(COc1ccc(C(=O)c2ccccc2)cc1)Nc1ncccc1O	none (no result: TLR4 MyD88 comp)
COc1ccc(S(=O)(=O)N2CCOCC2)cc1NC(=O)CSc1nnc2c(n1)[nH]c1ccccc12	none (no result: TLR4 MyD88 comp)
Cc1ccc(NC2CCCN(C(=O)c3ccc4nccnc4c3)C2)cc1C (centres undefined)	none (no result: TLR4 MyD88 comp)
COC(=O)c1ccc(CN2CCN(C3CCCC3)C(CCO)C2)cc1 (centres undefined)	none
CN1CCN(S(=O)(=O)c2ccc(F)cc2)CC1	none (no result: HSF-1 act, TLR4 MyD88 comp, HSF1 inh)
COc1cccc(OCc2cc(C(=O)N(C)CCOc3ccc(C)cc3)no2)c1	HSF-1 act 57.1 (no result: TLR4 MyD88 comp)
O=C(NCc1ccccc1)C1C(=O)Nc2ccccc2C(=O)N1Cc1ccccc1 (centres undefined)	none (no result: HSF-1 act, TLR4 MyD88 comp, HSF1 inh, TLR9-MyD88 inh)
Cc1ccccc1CS(=O)(=O)CC(O)CN1CCCC1=O (centres undefined)	none (no result: TLR4 MyD88 comp)
CCOc1ccc(NC(=O)C2CCCN(c3nn4c(=O)cc(C)nc4s3)C2)cc1 (centres undefined)	HSF1 inh -62 (no result: TLR4 MyD88 comp)
Nc1ccccc1-c1nc2ccccc2s1	HSF1 inh -71
Nc1ccn([C@@H]2O[C@H](CNCc3ccc(C#CCCO)cc3)[C@@H](O)[C@H]2O)c(=O)n1	none (no result: HSF-1 act, TLR4 MyD88 comp, HSF1 inh)

Assay outcomes as filed in PubChem BioAssay.
